Bioassay records as filed in PubChem BioAssay.
Most compounds without a hit are left out; they make up all but 6.5% or so of the library.
Giardia kill = Giardia lamblia killing; activity change, % at 7.66 µM, hits read low; 340,000 tested, 0.15% active; Giardia lamblia trophozoite viability; AID 540267; in the data active = activity change below about -80%; inconclusive = between about -30% and that limit;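 also: parasites exposed to compound for two days anaerobically before the ATP read; % is scaled to controls: 0 for no effect and ±100 for the full control effect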
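Killing of trophozoites was scored by loss of ATP luminescence after a 48 hrs anaerobic exposure to compounds at 37 deg C, using 100 cells per well.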
IL1B secr inh = inflammasome signaling inhibition, IL-1 beta readout; activity change, % at 57.5 µM; AID 743279; 360,000 tested, 4.7% active; THP-1 LPS/ATP IL-1B secretion, AlphaLISA, 16 h; stronger effect = lower value; in the data active = activity change below about -50%; inconclusive = mostly about -30% to -49%; also: % is scaled to controls: 0 for no effect and ±100 for the full control effect
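Secreted IL-1B measured by AlphaLISA bead assay after 16 h compound exposure of THP-1 cells; compounds (final up to 57.5 uM) added 1 h before LPS (250 ng/mL) and ATP (1.25 mM) stimulation; lower signal means less secretion.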
HT1080NT lethal = kills 2HG-producing HT-1080-NT fibrosarcoma cells; HT-1080-NT fibrosarcoma viability, CellTiter-Glo ATP luminescence, 48 h; Potency, µM (highest dose often 46.1 µM), for inactives: at the highest dose activity, negative = less viability, actives largely listed as cytotoxic; 360,000 tested, 1.6% active; AID 686970;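 also: NT is the 2HG producing partner of a matched IDH1 knockdown line; potency is read from the fitted curve at half-maximal effect; 0% = DMSO-treated cells and -100% = media-only wells without cells; nearly all actives have a fitted effect of over 55% in size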
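Fibrosarcoma NT cells, 750 per well in 5% FBS RPMI, were exposed to compound for 48 hours. Viability: CellTiter-Glo luminescence.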
TGFb inhibitor = inhibitors of TGF-b signaling; HepG2 CAGA-GFP TGF-b/SMAD3 reporter, GFP fluorescence, 18 h; TGF-beta stimulated, 500 pg/mL final; Potency, µM (titrated, usually from 46.1 µM), without a hit: top-dose activity, negative = inhibition, usual class: inhibitors; 410,000 tested, 1.2% active; also: potency is read from the fitted curve at half-maximal effect; % is scaled to controls: 0 for no effect and ±100 for the full control effect; nearly all actives have a fitted effect of over 65% in size
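HEPG2 CAGA-GFP reporter cells (1000/well, DMEM with 1% FBS) received compounds, then recombinant TGF-beta at 500 pg/mL final for 18 hours at 37 degrees C. Per-cell GFP summed per well was normalised to unstimulated and stimulated DMSO controls before curve fitting.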
HepG2 viability = counter-screen for TGF-b inhibitors: cytotoxicity in HepG2 cells; HepG2 CAGA-GFP viability, ATP luminescence, 18 h; 410,000 tested, 0.76% active; Potency, µM (doses to about 46.1 µM), for the others: at the highest dose activity change, negative = cytotoxicity, actives largely listed as cytotoxic; AID 588856; also: potency is read from the fitted curve at half-maximal effect
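CellTiter-Glo luminescence gave cytotoxicity after 18 hours at 37 degrees C. The cells were HepG2 CAGA-GFP in 1% FBS DMEM, stimulated with 500 pg/mL TGF-beta after compound addition. %Activity was normalised to no-cell wells (complete cell-killing) and DMSO (no toxicity), and curves were fitted and classified.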
HT1080 IDH1KD tx = toxicity to HT-1080 IDH1 knockdown cells (counter line) | 360,000 tested, 2% active | HT-1080 IDH1 knockdown viability, ATP luminescence, 48 h | Potency, µM (highest dose often 46.1 µM), for inactives: top-dose activity, negative = toxicity, most hits filed as cytotoxic;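 also: potency is read from the fitted curve at half-maximal effect; 0% = DMSO wells and -100% = cell-free medium wells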
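Luminescent ATP read-out (CellTiter-Glo, 10 min at room temperature) after 48 h compound exposure at 37 °C gave viability of IDH1-knockdown HT-1080 cells. Activity was normalised to DMSO and cell-free wells, then fitted as concentration-response curves.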
* hit, by the source's call; ? = inconclusive; / = no result shown. Unless noted, calls follow the shape of the dose curve; as a rule, active = well fitted curve in the direction sought with a large enough effect; inconclusive = small, poorly fitted or top-dose-only effect, or another doubt; inactive = no such curve, though single readings can be large; an effect the other way counts as inactive or inconclusive.

SMILES | Giardia kill | IL1B secr inh | HT1080NT lethal | TGFb inhibitor | HepG2 viability | HT1080 IDH1KD tx
CCC(=O)Nc1ccc(F)c(Cl)c1 | -10 | 7 | 8% | 33% | 3% | 3%
CC1CN(C(=O)COC(=O)c2cnc(Cl)c(Cl)c2)CC(C)O1 (stereo not given) | -7 | -72* | 2% | -9% | 5% | 5%
COc1ccc(/C=N/NC(=O)c2cccnc2)cc1COc1ccc([N+](=O)[O-])cc1 | -8 | / | ? | 7% | 19% | 6.5µM*
CC(C)C(NS(=O)(=O)c1cccs1)C(=O)N1CCC(C(N)=O)CC1 (stereo not given) | 7 | -3 | -7% | 18% | 3% | -8%
CN1CCN(C(=O)c2ccc(Cl)cc2)CC1 | -15 | 7 | 12% | ? | 4% | 23%
Cc1ncc([N+](=O)[O-])n1CC(=O)Nc1ccc(Cl)cc1 | 11 | 5 | 7% | -1% | -2% | -3%
O=C(Nc1ccc(Cl)cc1)Nc1ccc(N2CCCC2)c(S(=O)(=O)Nc2ccccc2Cl)c1 | 12 | -52* | ? | ? | -32% | 6.5µM*
C(=C\c1ccco1)/c1nc2ccccc2[nH]1 | 9 | 37 | -19% | -7% | -80% | -23%
NC(=O)c1ccccc1NC(=O)CN1CCOCC1 | 6 | 9 | 2% | 0% | 2% | 9%
Cc1cc(C)c2ccccc2n1 | / | / | / | -2% | -6% | /
O=C(CCl)N(c1ccc(Cl)cc1)c1c[nH]c2ccccc12 | 27 | -109* | 7.3µM* | 16µM* | 18µM* | 4.6µM*
CC1(C)Cc2ccccc2C(/C(=N\Nc2cccc(Cl)c2)C(N)=O)=N1 | -6 | -54* | 21µM* | ? | -26% | 21µM*
Cc1cc(C)cc(N(C(=O)c2snc(C(N)=O)c2N)C(C(=O)NCC2CCCO2)c2ccc(C)o2)c1 (stereo not given) | -1 | -51* | -8% | 8% | 2% | -7%
CCn1c(SCC(=O)Nc2cc(F)ccc2C)nnc1-c1ccccc1O | -20 | -16 | -4% | -16% | -5% | 3%
CN(C)CCCN1c2ccccc2Sc2ccc3ccccc3c21 | -19 | -102* | -17% | ? | -73% | ?
COc1ccc(-c2nc(CSCC(=O)NCCC(C)C)c(C)o2)cc1OC | / | / | / | ? | -21% | /
CC(C)c1ccc2c(c1)C(N1CCN(C)CC1)Cc1cccnc1S2 (stereo not given) | 4 | ? | ? | 22% | -12% | ?
COc1ccc(Nc2ncnc3ccc(C)cc23)cc1 | -8 | -2 | -1% | 12% | 2% | -1%
OCCN1CCN(c2ncnc3c2c(-c2ccccc2)cn3-c2ccc(Br)cc2)CC1 | 11 | -83* | 16µM* | 1% | -1% | 23µM*
COc1ccc(C(=O)Nc2cc(OC)c(NC(=O)c3ccco3)cc2OC)cc1 | -3 | 10 | -1% | 9% | 3% | -15%
O=c1[nH]c(CSc2nc3ccccc3o2)nc2c1cnn2-c1ccccc1 | 6 | 26 | ? | 3% | 0% | -33%
O=C1C=CC(=O)N1c1ccc2c(c1)Cc1cc(F)ccc1-2 | 11 | -64* | 23% | -6% | 0% | -8%
COc1ccc(COc2cc(-c3cccc(OC)c3)nc3ccc(NC(=O)c4ccccc4)cc23)cc1 | 1 | 48 | ? | -3% | -1% | 23µM*
O=C1Nc2ccc(Br)cc2/C1=C/C(=O)c1ccccc1 | -8 | -103* | ? | ? | -58% | ?
CCCCN(C)C1CCN(C(=S)Nc2ccc(OCC)cc2)CC1 | 2 | -21 | 0% | 1% | -8% | 0%
SMILES | Giardia kill | IL1B secr inh | HT1080NT lethal | TGFb inhibitor | HepG2 viability | HT1080 IDH1KD tx
C/C(=N\NC(=O)c1cc(-c2ccncc2)nc2ccccc12)c1ccc(N2CCOCC2)cc1 | -16 | 12 | 21µM* | 0% | -4% | 10µM*
c1ccc(-n2cc(CN3CCC(N4CCOCC4)CC3)c(-c3ccc4c(c3)OCO4)n2)cc1 | -9 | -66* | 0% | -11% | -16% | 9%
C=CC[n+]1ccc(/C=C2\C=Cc3cc(C)ccc3N2CC)c2ccccc21 | 23 | -66* | 5.8µM* | 2.8µM* | -47% | 4.1µM*
N#Cc1nc(-c2ccc(COc3ccccc3)o2)oc1NCc1ccccc1 | / | / | / | ? | -61% | /
CCOC(=O)C1(CC2CC2)CCN(Cc2ccc(OC)cc2F)CC1 | 9 | -54* | -3% | -13% | -50% | -19%
O=[N+]([O-])c1ccc(N2CCN(c3ccccc3O)CC2)cc1 | -1 | -76* | 6% | 8% | 12% | 11%
CC(=O)Oc1ccc(-c2csc(Nc3ccccn3)n2)cc1 | / | -24 | -20% | -23% | -13% | ?
COC(=O)N/N=C/c1cc(Br)ccc1O | 7 | -16 | 2% | 1% | 8% | 5%
CCOC(=O)C1(CCCc2ccccc2)CCN(C2CCSCC2)CC1 | -10 | 14 | 1% | -12% | -33% | -6%
COc1ccc(OC)c2c1C(=O)CC2C (stereo not given) | / | ? | 0% | -5% | -7% | 0%
Cc1ccc(SCc2ccc(C(=O)N3CCCCC3)cc2)cc1 | 10 | -10 | -7% | -14% | -9% | 2%
Cc1ccc(-n2[nH]c(C)c(C=NCc3ccncc3)c2=O)cc1 | -1 | 33 | ? | -9% | -109% | ?
CCCCCCCCCCCCCCCCCCN(CCCCCCCCCCCCCCCCCC)c1ccccc1 | / | / | / | -11% | -16% | /
O=C1/C(=C/c2ccncc2)SC(=S)N1Cc1ccccc1 | -4 | -82* | 23µM* | ? | -46% | 18µM*
CC(C)Cc1nc2oc3c(Cl)ncnc3c2c2c1CCC2 | -1 | -102* | 2% | -30% | -6% | ?
CCN(CC)CCOc1ccc2c(c1)C(=NO)c1cc(OCCN(CC)CC)ccc1-2 | -3 | -105* | 10µM* | 11µM* | -72% | 7.1µM*
COc1ccccc1N1CCN(CCCNC(=O)c2cnn(-c3ccc(C)c(C)c3)c2C2CCN(C(=O)OC(C)(C)C)CC2)CC1 | / | / | / | ? | -104% | /
CC1Cc2cc(-c3csc(NC(=O)Cc4ccccc4)n3)ccc2N1S(C)(=O)=O (stereo not given) | 6 | -84* | ? | ? | -30% | ?
CC(C)(C)c1ccc(/C=C/C(=O)Nc2cccnc2)cc1 | -4 | -52* | ? | 2% | -6% | ?
CC(Sc1nccn1C)C(=O)Nc1ccc(C(N)=O)cc1 (stereo not given) | 9 | -15 | -2% | 3% | 0% | 5%
CCCCOc1ccc(C(=O)NNC(=O)c2cnccn2)cc1OC | 12 | -73* | ? | 22% | -34% | ?
CNC(=O)CSc1nc2c([nH]c3ccccc32)c(=O)n1CCOC | -18 | 53 | -2% | 0% | -4% | -2%
COC(=O)c1c(NC(=O)CSc2ccccc2N)sc(C)c1C | -12 | -62* | -7% | 2% | -4% | -3%
